TSHR ag: activates the human thyroid stimulating hormone receptor; HEK293-CNG-TSHR cells (CNG channel as cAMP sensor), membrane potential dye, cAMP; Potency, µM (top dose mostly 57.1 µM), hits mostly activators; 0.48% of 73,000 active; AID 926; active = well fitted activation curve with a large enough effect in the main read-out, with a control signal flat, not every such curve was filed as active; inconclusive = small, poorly fitted or top-dose-only effect, or a change in a side signal; inactive = no such curve, though single readings can be large or run the other way; reference of the percent scale not stated here;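 also: the control signal comes from parental cells without the receptor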
Target sequence (P16473 whole entry, looked up): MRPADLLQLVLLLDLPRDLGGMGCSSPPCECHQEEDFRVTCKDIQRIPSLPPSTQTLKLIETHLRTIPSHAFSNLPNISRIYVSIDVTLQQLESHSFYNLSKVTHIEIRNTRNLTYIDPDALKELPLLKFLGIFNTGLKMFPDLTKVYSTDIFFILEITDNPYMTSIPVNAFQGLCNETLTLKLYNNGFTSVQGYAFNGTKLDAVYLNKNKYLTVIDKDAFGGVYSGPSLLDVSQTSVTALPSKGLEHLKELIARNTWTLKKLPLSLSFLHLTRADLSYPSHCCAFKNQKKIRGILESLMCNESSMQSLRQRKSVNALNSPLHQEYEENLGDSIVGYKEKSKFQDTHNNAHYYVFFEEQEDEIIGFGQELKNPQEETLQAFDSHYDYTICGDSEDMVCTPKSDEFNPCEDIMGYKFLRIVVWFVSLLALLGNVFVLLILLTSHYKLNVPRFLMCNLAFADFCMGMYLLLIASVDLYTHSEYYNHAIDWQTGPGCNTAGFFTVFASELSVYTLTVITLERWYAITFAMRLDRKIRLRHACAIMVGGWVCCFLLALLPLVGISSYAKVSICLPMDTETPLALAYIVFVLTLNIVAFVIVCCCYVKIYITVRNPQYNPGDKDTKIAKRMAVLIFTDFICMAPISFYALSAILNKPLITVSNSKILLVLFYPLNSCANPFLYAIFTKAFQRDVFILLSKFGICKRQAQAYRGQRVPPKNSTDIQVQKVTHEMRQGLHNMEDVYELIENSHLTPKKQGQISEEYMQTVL
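HEK 293 cells stably expressing TSHR and a cAMP-gated CNG channel; parental CNG-only cells as counterscreen. Cells preloaded 60 min with membrane potential dye plus 100 uM RO 20-1724, then compound 30 min; fluorescence read at 590 nm.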
ERK AVP block: inhibitors of vasopressin-stimulated ERK signaling pathway | HEK293-V1b, vasopressin-stimulated pERK AlphaScreen | Potency, µM (series often up to 57.5 µM), actives largely listed as inhibitors | 0.99% of 72,000 active; also: nearly all actives have a fitted effect of over 55% in size
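V1b-HEK293 cells; cpd 30 min 37C; 25 nM vasopressin 5 min; lyse 10 min; AlphaScreen beads 5 hr RT. Normalized to DMSO basal and 25 nM vasopressin; AC50 by Hill fit.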
UbGFP stabilizer: proteasome inhibitors stabilizing ubiquitin-GFP reporter. Ubiquitin-GFP reporter cells, proteasome inhibition, GFP fluorescence; response scale: untreated = 0%, 10 µM MG-132 = 100%. Potency, µM (highest dose often 45.9 µM), most hits filed as activators. 67,000 tested, under 10 active. AID 526; active = well fitted activation curve with a large enough effect, not every such curve was filed as active; inconclusive = small, poorly fitted or top-dose-only effect, or another doubt; inactive = no such curve, though single readings can be large or run the other way
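GFP accumulation read-out: laser plate cytometry counting ubiquitin(G76V)-GFP-expressing U2OS cells after 4 hr compound exposure at 37 °C. Titrations spanned 46 uM to 2.9 nM; 0% = basal, 100% = 10 uM MG-132; concentration-response curves fitted.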
HBB splicing: alters splicing of the hemoglobin beta chain; HBB splicing reporter cell assay, activation; EGFP reporter with mutant IVS2-654 intron; response scale: normalised to 500 nM splice-correcting PNA; 0.06% of 65,000 active; AID 925; Potency, µM (titrated, usually from 46.1 µM), most hits filed as activators
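HeLa cells stably expressing EGFP interrupted by mutant beta-globin intron 2 (IVS2-654), 500/well in 2% FCS. Treated with compound for 2 days at 37C. Splicing correction scored as total well GFP intensity (488 nm excitation, 500-520 nm emission); 500 nM antisense PNA served as control.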
HEK293 cAMP cs: counter-screen for TSHR agonists: cAMP increase in parental HEK293; parental HEK293 CNG cAMP sensor, membrane potential fluorescence; Potency, µM (series often up to 57.1 µM), most hits filed as activators; 2.5% of 73,000 active; also: nearly all actives have a fitted effect of over 55% in size
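Counterscreen for endogenous-receptor signalling: CNG-channel HEK 293 cells report cAMP rise by membrane depolarization. After 60 min dye equilibration with 100 uM RO 20-1724, compounds incubated 30 min before bottom-read fluorescence at 590 nm.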
Epigenetic mod: epigenetic GFP locus derepression in mouse cells. mouse C127i GFP locus derepression, cytometry, 30 h. Potency, µM (series often up to 46.1 µM). 0.09% of 68,000 active
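Locus derepression in mouse mammary C127i cells whose integrated CMV-GFP reporter is normally silent; GFP expression after 30 h compound treatment was quantified by counting fluorescent cells.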
Hits are given with their value; [ ] = remark or other dose. Rows were chosen to be rich in hits. Some 3.8% of all compounds tested hit in one or more screens of this group. Unless noted, calls follow the shape of the dose curve; as a rule, active = well fitted curve in the direction sought with a large enough effect; inconclusive = small, poorly fitted or top-dose-only effect, or another doubt; inactive = no such curve, though single readings can be large; an effect the other way counts as inactive or inconclusive.

`Cc1ccc(-c2noc(CSc3nnnn3C3CCCCC3)n2)cc1` gave TSHR ag 25µM, ERK AVP block inactive, UbGFP stabilizer inactive, HBB splicing inactive, HEK293 cAMP cs inactive and Epigenetic mod inactive.
CC(C)Cn1c(N)c(C(=O)COC(=O)c2ccc3c(c2)OCCO3)c(=O)n(C)c1=O was read as TSHR ag inactive, ERK AVP block inactive, UbGFP stabilizer inactive, HBB splicing inactive, HEK293 cAMP cs inactive and Epigenetic mod inactive.
Screening CC1(C)OC2CC3C4CC(F)C5=CC(=O)CC[C@@]5(C)C4C(O)C[C@@]3(C)[C@]2(C(=O)CO)O1 (stereo not given in full) returned ERK AVP block inactive.
Screening COc1ccc(CNc2cc(-c3ccccc3CN(C)C)ncn2)c(OC)c1 returned TSHR ag inactive, ERK AVP block inactive, UbGFP stabilizer inactive, HBB splicing inactive, HEK293 cAMP cs inactive and Epigenetic mod inactive[9.22 µM].
Cc1ccc2c(CC(=O)NCc3ccco3)coc2c1C was read as TSHR ag 20µM, ERK AVP block inactive, UbGFP stabilizer inactive, HBB splicing inactive, HEK293 cAMP cs inactive and Epigenetic mod inactive.
Screening O=C(CSc1nnnn1-c1ccccc1)N1CCc2ccccc2C1 returned TSHR ag inconclusive, ERK AVP block inactive, UbGFP stabilizer inactive, HBB splicing inactive, HEK293 cAMP cs 16µM and Epigenetic mod inactive.
CC(C)(C)/C(O)=C(/C#N)c1nc2ccccc2[nH]1 was read as TSHR ag inactive, ERK AVP block 20µM, UbGFP stabilizer inactive, HBB splicing inactive, HEK293 cAMP cs inactive and Epigenetic mod inactive.
`Cc1cc(C(=O)CSc2nnc(-c3ccco3)o2)c(C)n1Cc1ccco1` gave TSHR ag inconclusive, ERK AVP block inactive, UbGFP stabilizer inactive, HBB splicing inactive, HEK293 cAMP cs inconclusive and Epigenetic mod inactive.
Screening Cc1cc2c(c(=O)o1)[C@H](O)[C@H]1O[C@@H]1C2=O returned TSHR ag inactive[11.4 µM], ERK AVP block inactive[11.5 µM], HBB splicing inactive[9.22 µM] and HEK293 cAMP cs inactive[11.4 µM].
CCC(C)(c1ccc(C(=O)OC)s1)c1ccc(C(=O)OC)s1 was read as TSHR ag inconclusive, ERK AVP block inactive, UbGFP stabilizer inactive, HBB splicing inactive[9.22 µM], HEK293 cAMP cs 20µM and Epigenetic mod inactive.
`CCOC(=O)c1oc2ccccc2c1CSc1nnnn1-c1ccc(C)cc1` gave TSHR ag inconclusive, ERK AVP block inactive, UbGFP stabilizer inactive, HBB splicing inactive, HEK293 cAMP cs 7.9µM and Epigenetic mod inactive.
Screening Cc1ccccc1OCC(=O)Nc1ccccc1N1CCOCC1 returned TSHR ag inconclusive, ERK AVP block inactive, UbGFP stabilizer inactive, HBB splicing inactive[9.22 µM], HEK293 cAMP cs 25µM and Epigenetic mod inactive.
Screening CC1(C)CCC2(C(=O)O)CC[C@]3(C)C(=CCC4[C@]5(C)CCC(O)C(C)(C)C5C(O)C[C@]43C)C2C1 (stereo not given in full) returned ERK AVP block inactive.
Screening CC(C)NC(=O)N1CC2(CCN(C(=O)c3cccn3C)CC2)C1 returned TSHR ag inconclusive, ERK AVP block inactive, UbGFP stabilizer inactive, HBB splicing inactive, HEK293 cAMP cs inconclusive and Epigenetic mod inactive[9.22 µM].
Screening COC(=O)[C@@]1(C)C=C[C@@H](Cc2ccccc2)N1C(=O)c1ccccc1 returned TSHR ag inconclusive, ERK AVP block inactive, HBB splicing inactive and HEK293 cAMP cs 20µM.
For COc1ccc(C(C)=O)cc1COC(=O)c1cc(C)oc1C the results were TSHR ag inconclusive, ERK AVP block inconclusive, HBB splicing inactive[0.369 µM], HEK293 cAMP cs 25µM and Epigenetic mod inactive.
CS(=O)(=O)Nc1cccc(-c2cncnc2Nc2ccc(F)cc2)c1 was read as TSHR ag inconclusive, ERK AVP block inactive, UbGFP stabilizer inactive, HBB splicing inactive, HEK293 cAMP cs inconclusive and Epigenetic mod inactive[9.22 µM].

Compound activity (PubChem)
